Values joined by “and” are separate entries in the source; they are usually repeats but may differ in a detail not shown here. Equal entries are not always repeated.

What all share (format): functional
The target in experiment [1] is Solute carrier family 2, facilitated glucose transporter member 1 (Homo sapiens) (UniProt P11166). The experiment in a line: ST_JUDE_LEISH: Cytotoxicity at 2uM final concentration against transgenic Leishmania Mexicana promastigotes LmGLUT1 that are glucose transport deficient and complemented with the human glucose transporter GLUT1. Activity is measured by DNA content using SYBR green in vitro.

Experiment [2] addresses Hexose transporter 1 (Plasmodium falciparum) (UniProt O97467). Kind of experiment: ST_JUDE_LEISH: Cytotoxicity at 2uM final concentration against transgenic Leishmania Mexicana promastigotes LmPfHT that are glucose transport deficient and complemented with the Plasmodium falciparum hexose transporter. Activity is measured by DNA content using SYBR green in vitro.
For experiment [3], the target named is Glucose transporter (Leishmania mexicana) (UniProt O61059). Kind of experiment: ST_JUDE_LEISH: Cytotoxicity at 2uM final concentration against transgenic Leishmania Mexicana promastigotes LmGT2 that are glucose transport deficient and complemented with the L. Mexicana glucose transporter 2. Activity is measured by DNA content using SYBR green in vitro.

Sequence of Solute carrier family 2, facilitated glucose transporter member 1 (Homo sapiens) (P11166 whole entry): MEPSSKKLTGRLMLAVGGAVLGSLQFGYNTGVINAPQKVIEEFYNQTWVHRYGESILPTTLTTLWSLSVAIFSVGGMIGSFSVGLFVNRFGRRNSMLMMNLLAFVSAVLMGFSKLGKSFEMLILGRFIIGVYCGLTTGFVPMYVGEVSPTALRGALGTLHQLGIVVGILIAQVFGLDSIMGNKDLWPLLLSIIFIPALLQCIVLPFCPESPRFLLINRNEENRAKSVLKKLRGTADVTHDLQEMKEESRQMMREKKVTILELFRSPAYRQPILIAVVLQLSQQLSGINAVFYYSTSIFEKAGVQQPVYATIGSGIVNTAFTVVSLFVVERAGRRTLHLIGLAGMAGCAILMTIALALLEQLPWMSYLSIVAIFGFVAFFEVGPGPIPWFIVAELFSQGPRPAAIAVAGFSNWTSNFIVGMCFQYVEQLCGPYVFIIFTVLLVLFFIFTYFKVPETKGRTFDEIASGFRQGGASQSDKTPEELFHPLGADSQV

One may read the inhibition as the relative decrease from the control value, in per cent. As for `O=C(/C=C/c1cccc(F)c1)NC1CCC(CN2CCC(c3c[nH]c4ccccc34)CC2)CC1` (stereo unspecified), the inhibition in experiment [1] was 2.52% and 1.33%; in experiment [2], -0.05% and 2.1%; in experiment [3] it was -1.71% and 2.77%.
Turning to `COc1ccc2[nH]cc(C3=CCN(Cc4ccccc4)CC3)c2c1`, the inhibition came to 3.41% in experiment [1], 2.34% in experiment [2] and 2.21% in experiment [3].
On the same counts, the results for `O=C(NC1CCC(CN2CCC(c3c[nH]c4ccccc34)CC2)CC1)c1csc(-c2cccc(Cl)c2Cl)n1` (stereo unspecified) are 5.32%, 4.16% and 2.71%.
On the same counts, the results for `C1=C(c2c[nH]c3ccccc23)CCN(Cc2ccccc2)C1` are 1.51%, 0.32% and -0.23%.
As for `O=C(C=Cc1ccc(-c2ccccc2)cc1)NC1CCC(CN2CCC(c3c[nH]c4ccccc34)CC2)CC1` (stereo unspecified), the inhibition was 6.41% and 5.7% in experiment [1]; 7.57% and 7.18% in experiment [2]; 6.53% and 3.78% in experiment [3].
Regarding `CC(Cc1ccc(C(C)(C)C)cc1)NCC(O)c1ccccc1` (stereo unspecified), the inhibition was 2.91% in experiment [1], -0.46% in experiment [2] and 0.43% in experiment [3].
On the same counts, the results for `CC[C@H]1CN2CC[C@H]1C[C@H]2[C@H](O)c1ccnc2ccc(C#N)cc12` are 0.59%, 1.86% and 2.19%.
Take `Oc1ccccc1CN1CCC(CCOC(c2ccccc2)c2ccc(Cl)cc2)CC1` (stereo unspecified): the inhibition was 38.2% in experiment [1], 23.5% in experiment [2] and 13.9% in experiment [3].
In the case of `COC(=O)c1ccc(CC(C)NCC(O)c2cccc(OC(F)(F)F)c2)cc1` (stereo unspecified), the inhibition worked out at 0.35% in experiment [1], 1.5% in experiment [2] and 1.7% in experiment [3].
As for `O=S(=O)(NC1CCC(CN2CCC(c3c[nH]c4ccccc34)CC2)CC1)c1ccc(Cl)c(Cl)c1` (stereo unspecified), the inhibition in experiment [1] was -2.62%; in experiment [2], -1.92%; in experiment [3] it was -2.55%.
As to `CC[C@H]1CN2CCc3cc(OC)c(OC)cc3[C@@H]2C[C@@H]1C[C@H]1NCCc2c1cc(OC)c(O)c2I`, the inhibition in experiment [1] was determined as 93.9%; in experiment [2], 96.6%; in experiment [3], 90%.
On the same counts, the results for `CC[C@H]1C[N+]2([O-])CC[C@@H]1C[C@H]2[C@H](O)c1cc(-c2ccccc2)nc2ccc(OC)cc12` are 5.08%, 2.87% and 4.7%.
On the same counts, the results for `Cc1[nH]c2ccccc2c1C1=CCN(CCCCC23CCCc4cccc(c42)NC3=O)CC1` (stereo unspecified) are 2.64%, 2.98% and 2.47%.
For the molecule `O=P(O)(O)Oc1c(Br)cc(Br)cc1-c1cc(Br)cc(Br)c1O`, the inhibition is 0.02% in experiment [1], 1.27% in experiment [2] and 0.55% in experiment [3].
On the same counts, the results for `CC[C@H]1CN2CC[C@@H]1C[C@H]2[C@H](O)c1cc(-c2ccccc2)nc2ccc(O)cc12` are 5.97%, 5.53% and 2.83%.
On the same counts, the results for `O=[N+]([O-])c1ccc(Oc2c(Cl)cc(S(=O)(=O)NC3CCC(CN4CCC(c5c[nH]c6ccccc56)CC4)CC3)cc2Cl)c(Cl)c1` (stereo unspecified) are 2.41%, 0.39% and -1.14%.
In the case of `COc1ccc(CC(C)NCC(O)c2ccc(Cl)c(Cl)c2)cc1` (stereo unspecified), the inhibition is 0.41% in experiment [1], -0.07% in experiment [2] and -2.6% in experiment [3].
As to `CC(C)CNCc1cccc(-c2ccc(CN(C(=O)Nc3ccccc3)C3CCN(Cc4ccccc4)CC3)cc2)c1`, the inhibition in experiment [1] amounted to 2.16%; in experiment [2], 2.2%; in experiment [3], 2.04%.
On the same counts, the results for `O=C(/C=C/c1ccc(Cl)c(Cl)c1)NCc1ccc(CN2CCC(c3c[nH]c4ccccc34)CC2)cc1` are 2.64%, 2.44% and 0.41%.
As for `COc1cc(C=CC(=O)NC2CCC(CN3CCC(c4c[nH]c5ccccc45)CC3)CC2)cc(OC)c1` (stereo unspecified), the inhibition in experiment [1] was -1.01%; in experiment [2] it was -2.18%; in experiment [3], -3.65%.
Consider `S=C(NCCc1ccc(Cl)cc1)NC1CCC(CN2CCC(c3c[nH]c4ccccc34)CC2)CC1` (stereo unspecified), for which the inhibition is 2.11% and -0.48% in experiment [1]; 0.01% and 3.61% in experiment [2]; -2.05% and -1.85% in experiment [3].
With `COc1cccc(CN2CCC(CCOC(c3ccccc3)c3ccc(Cl)cc3)CC2)c1O` (stereo unspecified), the inhibition in experiment [1] stood at 26.2%; in experiment [2], 26.5%; in experiment [3], 12.5%.
In the case of `Oc1ccccc1CNCC(O)c1cc(C(F)(F)F)cc(C(F)(F)F)c1` (stereo unspecified), the figures for the inhibition in experiment [1], in experiment [2] and in experiment [3] were 6.65%, 5.51% and 4.91%, respectively.
On the same counts, the results for `Oc1ccc(Cl)cc1CN1CCC(CCOC(c2ccccc2)c2ccc(Cl)cc2)CC1` (stereo unspecified) are 46.7%, 25.3% and 5.18%.
Take `COC(=O)c1ccc(CC(C)NCC(O)c2cccc(I)c2)cc1` (stereo unspecified): the inhibition was -0.53% in experiment [1], -1% in experiment [2] and 0.29% in experiment [3].
In the case of `Cc1ccc(C2(O)CC3CCC(C2)N3C)cc1` (stereo unspecified), the inhibition in experiment [1] is 2.44%; in experiment [2] it was 2.72%; in experiment [3], 3.25%.
In the case of `FC(F)(F)c1cccc(N2CCC(CN3CCC(c4c[nH]c5ccccc45)CC3)CC2)n1`, the inhibition in experiment [1] is 7.61%; in experiment [2], 6.91%; in experiment [3] it was 7.85%.
Consider `COc1cc(/C=C/C(=O)NC2CCC(CN3CCC(c4c[nH]c5ccccc45)CC3)CC2)ccc1O` (stereo unspecified), for which the inhibition in experiment [1] is 0.32% and 3.25%; in experiment [2], 1.97% and 2.79%; in experiment [3], 1.02% and 1.53%.
As for `O=C(CCc1ccco1)NC1CCN(CC2(c3ccc(Cl)cc3)CCC2)CC1`, the inhibition in experiment [1] was 9.68%; in experiment [2], 8.13%; in experiment [3], 7.13%.
Regarding `N=c1c2c(n(Cc3ccc(Cl)cc3Cl)c3c1CCC3)CCCC2`, the inhibition in experiment [1] is 17.8%; in experiment [2] it was 26.7%; in experiment [3] it was 6.7%.
Turning to `S=C(NCCc1ccc(Cl)cc1)N1CCC(CN2CCC(c3c[nH]c4ccccc34)CC2)CC1`, the inhibition in experiment [1] was 3.04%; in experiment [2] it was 1.73%; in experiment [3], 1.67%.
Turning to `CC(C)(C)c1ccc(Cn2nc(C(=O)N3CCN(C(=O)C4CCCO4)CC3)c3ccccc32)cc1` (stereo unspecified), the results for the inhibition in experiment [1], in experiment [2] and in experiment [3] were 0.73%, 0.1% and -3.52%, respectively.

(Values after ChEMBL document CHEMBL3433997, “St. Jude Leishmania screening dataset” (2016).)
